Many of the other results were omitted from the sample, so the strongest signals are more common in it than they were.
Experiments:
Experiment in all cases: glycan array binding signal (z-score within array); higher = stronger binding
Conditions in all cases: glycan notation: IUPAC condensed, linker removed
Fuc(a1-2)Gal(b1-4)Glc = target: Fuc(a1-2)Gal(b1-4)Glc
In short: (§1)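 Arrays were curated from the Consortium for Functional Glycomics database, 3228 in total, and kept only where the protein sequence was available. Binding is expressed as a within-array Z-score. This score was averaged across arrays of the same protein sequence at different concentrations or buffers and across linkers, and negative values can be read as non-binding.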

Fuc(a1-2)Gal(b1-4)GlcNAc = target: Fuc(a1-2)Gal(b1-4)GlcNAc
In short: as §1

[1] = target: Fuc(a1-2)Gal(b1-4)[Fuc(a1-3)]GlcNAc(b1-3)Gal(b1-4)[Fuc(a1-3)]GlcNAc(b1-3)Gal(b1-4)[Fuc(a1-3)]GlcNAc
In short: as §1

[2] = target: Fuc(a1-2)Gal(b1-4)[Fuc(a1-3)]GlcNAc(b1-3)GalNAc
In short: as §1

[3] = target: Fuc(a1-2)[Gal(a1-3)]Gal(b1-4)GlcNAc(b1-2)Man(a1-3)[Fuc(a1-2)[Gal(a1-3)]Gal(b1-4)GlcNAc(b1-2)Man(a1-6)]Man(b1-4)GlcNAc(b1-4)[Fuc(a1-6)]GlcNAc
In short: as §1

[4] = target: Fuc(a1-2)[Gal(a1-3)]Gal(b1-4)[Fuc(a1-3)]Glc
In short: as §1

[5] = target: Fuc(a1-2)[Gal(a1-3)]Gal(b1-4)[Fuc(a1-3)]GlcNAc
In short: as §1

[6] = target: Fuc(a1-2)[GalNAc(a1-3)]Gal(b1-3)GlcNAc(b1-6)GalNAc
In short: as §1

[7] = target: Fuc(a1-2)[GalNAc(a1-3)]Gal(b1-4)[Fuc(a1-3)]GlcNAc(b1-3)GalNAc
In short: as §1

[8] = target: Fuc(a1-2)[GalNAc(b1-3)]Gal
In short: as §1

[9] = target: Gal(a1-3)Gal(b1-3)GlcNAc(b1-2)Man(a1-3)[Gal(a1-3)Gal(b1-3)GlcNAc(b1-2)Man(a1-6)]Man(b1-4)GlcNAc(b1-4)GlcNAc
In short: as §1

[10] = target: Gal(a1-3)Gal(b1-3)[Fuc(a1-4)]GlcNAc(b1-2)Man(a1-3)[Gal(a1-3)Gal(b1-3)[Fuc(a1-4)]GlcNAc(b1-2)Man(a1-6)]Man(b1-4)GlcNAc(b1-4)GlcNAc
In short: as §1

Gal(a1-3)Gal(b1-4)GlcNAc = target: Gal(a1-3)Gal(b1-4)GlcNAc
In short: as §1

[11] = target: Gal(b1-3)GlcNAc(b1-2)Man(a1-3)[GlcNAc(b1-4)][Gal(b1-3)GlcNAc(b1-2)Man(a1-6)]Man(b1-4)GlcNAc(b1-4)GlcNAc
In short: as §1

[12] = target: Gal(b1-3)GlcNAc(b1-3)Gal(b1-4)GlcNAc(b1-2)[Gal(b1-3)GlcNAc(b1-3)Gal(b1-4)GlcNAc(b1-6)]Man(a1-6)[Gal(b1-3)GlcNAc(b1-3)Gal(b1-4)GlcNAc(b1-2)Man(a1-3)]Man(b1-4)GlcNAc(b1-4)[Fuc(a1-6)]GlcNAc
In short: as §1

[13] = target: Gal(b1-4)GlcNAc(b1-2)Man(a1-3)[Gal(b1-4)GlcNAc(b1-2)Man(a1-6)]Man(b1-4)GlcNAc(b1-4)[Fuc(a1-6)]GlcNAc
In short: as §1

[14] = target: Gal(b1-4)GlcNAc(b1-3)Gal(b1-4)GlcNAc(b1-2)[Gal(b1-4)GlcNAc(b1-3)Gal(b1-4)GlcNAc(b1-6)]Man(a1-6)[Gal(b1-4)GlcNAc(b1-3)Gal(b1-4)GlcNAc(b1-2)Man(a1-3)]Man(b1-4)GlcNAc(b1-4)GlcNAc
In short: as §1

[15] = target: Gal(b1-4)GlcNAc(b1-3)Gal(b1-4)GlcNAc(b1-2)[Gal(b1-4)GlcNAc(b1-3)Gal(b1-4)GlcNAc(b1-6)]Man(a1-6)[Gal(b1-4)GlcNAc(b1-3)Gal(b1-4)GlcNAc(b1-2)Man(a1-3)]Man(b1-4)GlcNAc(b1-4)[Fuc(a1-6)]GlcNAc
In short: as §1

[16] = target: Gal(b1-4)GlcNAc(b1-3)Gal(b1-4)GlcNAc(b1-3)Gal(b1-4)GlcNAc(b1-3)Gal(b1-4)GlcNAc(b1-3)Gal(b1-4)GlcNAc(b1-2)[Gal(b1-4)GlcNAc(b1-3)Gal(b1-4)GlcNAc(b1-3)Gal(b1-4)GlcNAc(b1-3)Gal(b1-4)GlcNAc(b1-3)Gal(b1-4)GlcNAc(b1-6)]Man(a1-6)[Gal(b1-4)GlcNAc(b1-3)Gal(b1-4)GlcNAc(b1-3)Gal(b1-4)GlcNAc(b1-3)Gal(b1-4)GlcNAc(b1-3)Gal(b1-4)GlcNAc(b1-2)Man(a1-3)]Man(b1-4)GlcNAc(b1-4)[Fuc(a1-6)]GlcNAc
In short: as §1

[17] = target: Gal3S(b1-4)[Fuc(a1-3)]GlcNAc6S
In short: as §1

Gal6S(b1-4)Glc6S = target: Gal6S(b1-4)Glc6S
In short: as §1

[18] = target: Glc(a1-6)Glc(a1-6)Glc(a1-6)Glc
In short: as §1

[19] = target: GlcA3S(b1-3)Gal(b1-4)GlcNAc(b1-3)Gal(b1-4)Glc
In short: as §1

[20] = target: GlcNAc(b1-2)Man(a1-3)[GlcNAc(b1-2)Man(a1-6)]Man(b1-4)GlcNAc(b1-4)[Fuc(a1-6)]GlcNAc
In short: as §1

B1: Nc3LysM (protein)
chain: QFTVPPDTTAEPNTIKTCTWWHVAGSGDSCTSIASTYGITSEQFARWDMETTDSPKNPSVATACKLTVGNSYCIENNFGQDDPPTPSISSSTLIGTATTSTTASTTTGNGISTPTPIQEGMETATTTTSSGNGITTPTPTQAGMETVGNCDRFHLVKSGDQCGTIASTYGITLANFYSWNPAVGTSCQSLWLDTYVCVRTIGFVPPKTTTTTTKKPTSTTSAGGVATPTPTQPGMETVSGCKKFHKGRGNVSTVASGDQCGTIATRYGISLANFYSWNPAVGSSCQTLWLDYYVCVGR
glycan array binding signal (z-score) (Fuc(a1-2)Gal(b1-4)Glc): 0.401 | glycan array binding signal (z-score) (Fuc(a1-2)Gal(b1-4)GlcNAc): -0.219 | glycan array binding signal (z-score) [1]: 0.172 | glycan array binding signal (z-score) [2]: -0.251 | glycan array binding signal (z-score) [3]: -0.173 | glycan array binding signal (z-score) [4]: 0.064 | glycan array binding signal (z-score) [5]: -0.157 | glycan array binding signal (z-score) [6]: -0.237 | glycan array binding signal (z-score) [7]: -0.076 | glycan array binding signal (z-score) [8]: -0.092 | glycan array binding signal (z-score) [9]: 0.295 | glycan array binding signal (z-score) [10]: 0.161 | glycan array binding signal (z-score) (Gal(a1-3)Gal(b1-4)GlcNAc): 0.019 | glycan array binding signal (z-score) [11]: 0.083 | glycan array binding signal (z-score) [12]: 0.304 | glycan array binding signal (z-score) [13]: -0.048 | glycan array binding signal (z-score) [14]: 0.008 | glycan array binding signal (z-score) [15]: -0.048 | glycan array binding signal (z-score) [16]: 0.342 | glycan array binding signal (z-score) [17]: 0.178 | glycan array binding signal (z-score) (Gal6S(b1-4)Glc6S): 0.307 | glycan array binding signal (z-score) [18]: 0.326 | glycan array binding signal (z-score) [19]: -0.126 | glycan array binding signal (z-score) [20]: 0.106
